{"source": "PubChem BioAssay AID1016", "about": "(Sanford-Burnham Center for Chemical Genomics, 2008)", "note": "The whole screen tested about 200,000 compounds, of which about 330 (0.17%) were called active. Only a selection was taken, and actives are over-represented in it overall. Unmarked numbers belong to inactive results.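 Rule for the calls: active = activation factor of 2 or more at 20 µM, a signal rise over negative controls twice the positive control's; inactive = the rest.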", "data": [{"test_system": "alkaline phosphatase, intestinal [Bos taurus]", "experiment": "bovine intestinal alkaline phosphatase activators, primary screen, biochemical, bovine IAP, CDP-star luminescence (AID 1016)", "settings": "purified bovine IAP, 30 min, at 20 µM, stronger effect = higher value, fold of DMSO-control signal, blank-subtracted", "values": [{"smiles": "CCNS(=O)(=O)c1ccc(NC(=O)Nc2cccc(C(F)(F)F)c2)cc1", "activation factor": 0.6}, {"smiles": "CCC(=O)N1c2ccccc2NC2=C(C(=O)CCC2)C1c1ccco1", "note": "(configuration not stated)", "activation factor": 1}, {"smiles": "Clc1ccc(-c2nc3ccccn3c2CN2CCSCC2)cc1", "activation factor": 1}, {"smiles": "Cc1ccc(N=C2NC(=O)c3cccc([N+](=O)[O-])c32)cc1", "activation factor": 1}, {"smiles": "CCCCCCCCc1c(O)nc(-n2[nH]c(C)c(CCO)c2=O)[nH]c1=O", "activation factor": 1.2}, {"smiles": "C1=C(CCNc2ncnc3c2cnn3-c2ccccc2)CCCC1", "activation factor": 0.9}, {"smiles": "Cc1ccc(NC(=O)NC2CCCCC2)cc1S(=O)(=O)N1CCOCC1", "activation factor": 1.2}, {"smiles": "COc1cc(NC(=S)NCc2ccc(S(N)(=O)=O)cc2)cc(OC)c1", "activation factor": 1}, {"smiles": "O=C(CN1C(=O)/C(=C/c2ccccc2F)Sc2ccccc21)NCc1cccnc1", "activation factor": 1.1}, {"smiles": "O=C(C(=O)N1CCc2ccccc2C1)c1c[nH]c2ccccc12", "activation factor": 0.9}, {"smiles": "Cc1[nH]nc(SCC(=O)NCC(C)C)c1[N+](=O)[O-]", "activation factor": 1.2}, {"smiles": "OCCCN1c2ccccc2Nc2nnc(-c3ccccc3)cc21", "activation factor": "9 (active)"}, {"smiles": "O=C(O)c1ccc2c3c(cccc13)C(=O)N(OS(=O)(=O)c1ccccc1)C2=O", "activation factor": 1.3}, {"smiles": "COc1cc(C(O)c2nc3ccccc3n2C)cc(OC)c1OC", "note": "(configuration not stated)", "activation factor": 1}, {"smiles": "O=C(CN1CCOCC1)Nc1c(Cl)cc(Cl)cc1Cl", "activation factor": 1}, {"smiles": "CC(NC(=S)Nc1ccc(OC(F)F)cc1)c1ccc(F)cc1", "note": "(configuration not stated)", "activation factor": 0.8}, {"smiles": "S=C(NCc1cccnc1)Nc1ccc(Cl)cc1Cl", "activation factor": 0.9}, {"smiles": "O=[N+]([O-])c1cc(S(=O)(=O)N2CCCC2)ccc1NN=C1CCCC1", "activation factor": 0.9}, {"smiles": "CN(C)S(=O)(=O)Oc1ccccc1C(=O)Nc1ccccc1Cl", "activation factor": 0.9}, {"smiles": "Cc1cccc(C)c1NC(=O)C1CCCN1C(=O)OC(C)(C)C", "note": "(configuration not stated)", "activation factor": 0.8}, {"smiles": "Fc1ccccc1Cc1ccc(Cl)nn1", "activation factor": 0.9}, {"smiles": "CCn1c(SCC(=O)Nc2ccc3c(c2)OCCO3)nc2c(c1=O)SC(C)C2", "note": "(configuration not stated)", "activation factor": 1}, {"smiles": "COc1cccc(C(=O)Nc2cc3c(cc2Br)OCCCO3)c1", "activation factor": 1.1}, {"smiles": "CC1Cc2ccccc2N1C(=O)CSc1nnc(C2CC2)n1C", "note": "(configuration not stated)", "activation factor": 1}, {"smiles": "COc1ccc(CCNc2cc(C)nc3c(-c4ccc(Cl)cc4)c(C)nn23)cc1OC", "activation factor": 0.9}, {"smiles": "Cc1ccc(S(=O)(=O)N(C)C)cc1NC(=O)/C=C/c1cccs1", "activation factor": 0.9}, {"smiles": "[O-][n+]1c2c(nn1-c1ccc(Cl)c(Cl)c1)-c1nonc1CC2", "activation factor": 1.1}, {"smiles": "C=CCC(CC=C)(C(N)=O)c1ccccc1", "activation factor": 1}, {"smiles": "CCc1cc(-c2n[nH]c(=S)n2CC(C)C)cs1", "activation factor": 1}, {"smiles": "COc1ccc(-c2nc3cnccn3c2NC(C)(C)CC(C)(C)C)cc1O", "activation factor": 1.2}, {"smiles": "O=[N+]([O-])c1ccc2c(c1)C(N1CCOCC1)/C(=C/C1(O)CCCCC1)O2", "note": "(configuration not stated)", "activation factor": 1.1}, {"smiles": "O=C(COC(=O)c1ccco1)NCc1ccc(Cl)cc1", "activation factor": 1}, {"smiles": "Cc1ccc2[nH]c(=O)c(CN3CCCCC3)c(-c3ccccc3)c2c1", "activation factor": 1.1}, {"smiles": "CCc1ccc(Nc2nnc(SCC(=O)c3ccc4c(c3)NC(=O)CO4)s2)cc1", "activation factor": 1.2}, {"smiles": "O=C(Nc1nnc(C2CC2)s1)C1=NN(C2CCS(=O)(=O)C2)C(=O)CC1", "note": "(configuration not stated)", "activation factor": 1}, {"smiles": "CCOC(=O)c1nn(-c2ccccc2F)c2nc(Nc3ccccc3)cc(=O)n12", "activation factor": 1}, {"smiles": "Cc1csc(SCC(=O)Nc2sccc2C#N)n1", "activation factor": 1.2}, {"smiles": "C/C(CC(=O)Nc1cccc(C(F)(F)F)c1)=N\\NC(=O)C(=O)NCC(C)C", "activation factor": 1.3}, {"smiles": "Cc1ccccc1CCN(CC(=O)NC1CCCCC1)C(=O)c1csnn1", "activation factor": 1}, {"smiles": "CCN(CC)CCCSc1nc2ccccc2s1", "activation factor": 1.1}, {"smiles": "CCCNC(=S)N1CCCC(c2nc3ccccc3[nH]2)C1", "note": "(configuration not stated)", "activation factor": 1.1}, {"smiles": "CC1CCC(C(C)C)C(=O)/C1=C\\c1ccc(NC(=O)CCC(=O)O)cc1", "note": "(configuration not stated)", "activation factor": 0.9}, {"smiles": "CCCN(CCC)CCCNC(=O)CNC(=O)c1nn(-c2ccc(OC)cc2)c(=O)c2ccccc12", "activation factor": 1.1}, {"smiles": "COc1cc(OC)c(-n2cc(-c3ccc(Cl)cc3)[nH]c2=O)cc1Cl", "activation factor": 1}, {"smiles": "Cc1ccc(NC(=O)NC(=O)N(C2CCCCC2)S(=O)(=O)c2ccccc2)cc1", "activation factor": 1.1}, {"smiles": "COCc1c(N)c(C)nc(Cl)c1C#N", "activation factor": 1.1}, {"smiles": "CCOC(=O)c1c(NC(=O)Cn2nc(C(F)(F)F)cc2C)sc2c1CCC2", "activation factor": 1}, {"smiles": "C/C(=C\\c1ccco1)CN1CCC(N2CCC(C(=O)N3CCOCC3)CC2)CC1", "activation factor": 1.1}, {"smiles": "CC(C)C(C)(C#N)NC(=O)CSc1nncn1-c1ccccc1", "note": "(configuration not stated)", "activation factor": 1}, {"smiles": "COc1ccccc1Nc1nc(N)nc(CN(C)C2CCCCC2)n1", "activation factor": 0.9}, {"smiles": "Cc1ccc(Cl)c(NC(=O)CN(C)CC(=O)Nc2ccc(F)c(F)c2F)c1Cl", "activation factor": 1.3}, {"smiles": "O=C(COC(=O)c1cc([N+](=O)[O-])ccc1NCc1ccccc1)NC1CCCCC1", "activation factor": 1}, {"smiles": "O=C(C1CCN(S(=O)(=O)c2ccc(Br)s2)CC1)N1CCN(C2CCCCC2)CC1", "activation factor": 1.2}, {"smiles": "COc1ccc(-c2nc(N)sc2C2(O)C(=O)Nc3c(Br)cc(F)cc32)cc1OC", "note": "(configuration not stated)", "activation factor": 1}, {"smiles": "Cc1cc2oc(=O)cc(CN3CCN(S(=O)(=O)c4cccs4)CC3)c2cc1C(C)C", "activation factor": 0.9}, {"smiles": "Cc1c(NC(=O)CCC2CCCCC2)cc(C(=O)N2CCOCC2)cc1[N+](=O)[O-]", "activation factor": 0.9}, {"smiles": "CC(=O)NC1=NN(C(C)=O)C(C)(c2ccc(C)cc2)S1", "note": "(configuration not stated)", "activation factor": 0.9}, {"smiles": "CC(=O)c1ccc(NC(=O)C(C)NCc2ccc(Cl)cc2)cc1", "note": "(configuration not stated)", "activation factor": 0.9}, {"smiles": "O=C(Nc1nnc(C2COc3ccccc3O2)o1)c1ccc(F)cc1", "note": "(configuration not stated)", "activation factor": 1}, {"smiles": "CC1(C)Cc2cccc(OCC(=O)N3CCN(c4ccc([N+](=O)[O-])cc4)CC3)c2O1", "activation factor": 0.9}, {"smiles": "Cc1ccccc1C1=NC(C(F)(F)F)(C(F)(F)F)c2c(n(-c3ccc(F)cc3)c(=O)[nH]c2=O)N1", "activation factor": 0.9}, {"smiles": "NS(=O)(=O)c1ccc(NC(=O)COC(=O)c2ccco2)cc1", "activation factor": 1}, {"smiles": "CCN(CC(=O)NC(=O)NCc1ccccc1)Cc1nc2ccccc2c(=O)[nH]1", "activation factor": 1.5}, {"smiles": "N=c1c2c(-c3ccccc3)c(-c3ccccc3)n(Cc3ccccc3)c2ncn1CCCO", "activation factor": 1.4}, {"smiles": "CCOC(=O)Cn1c(-c2cccnc2Cl)nc2ccccc21", "activation factor": 1}, {"smiles": "COc1ccc(/C=N/n2c(C)cc(C)cc2=O)cc1", "activation factor": 1.2}, {"smiles": "CCOC(=O)NN1C(=O)c2ccccc2NC1c1ccccc1O", "note": "(configuration not stated)", "activation factor": 1}, {"smiles": "CCOCCn1c(C(C)C)nc2ccccc21", "activation factor": 0.9}, {"smiles": "O=C(O)c1n[nH]nc1-c1ccccc1", "activation factor": 0.9}, {"smiles": "O=C(O)c1cccc(N=NN2CCCCCC2)c1", "activation factor": 1.1}, {"smiles": "Cc1ccc(Sc2ccncc2S(N)(=O)=O)cc1", "activation factor": 0.5}, {"smiles": "CCOC(=O)CN1CCC(c2ccccc2)CC1", "activation factor": 1}, {"smiles": "CCCOc1ccc(Cn2ccnc2)cc1[N+](=O)[O-]", "activation factor": 0.2}, {"smiles": "O=S(=O)(NCC1CCCO1)c1cnc(Cl)c(Cl)c1", "note": "(configuration not stated)", "activation factor": 1}, {"smiles": "O=C(N/N=C/c1cccc([N+](=O)[O-])c1)C1CC(=O)N(c2ccc(Br)cc2)C1", "note": "(configuration not stated)", "activation factor": 0.7}, {"smiles": "Cc1ccccc1C(OCCN(C)C)C1CCCCC1", "note": "(configuration not stated)", "activation factor": 1.1}, {"smiles": "COc1cc2c(cc1NC(=O)CN1CCN(S(=O)(=O)c3ccc(F)cc3)CC1)oc1ccccc12", "activation factor": "2 (active)"}, {"smiles": "CC(=O)Cn1ncc(N2CCOCC2)c(Br)c1=O", "activation factor": 1.1}, {"smiles": "CCS(=O)(=O)c1ccc(O)c(NC(=O)COc2ccc(Cl)cc2)c1", "activation factor": 1}, {"smiles": "Cc1cc2ccccn2c1C(=O)c1cccc(S(=O)(=O)N2CCOCC2)c1", "activation factor": 1}, {"smiles": "Cc1ccc(S(=O)(=O)/N=C(/Nc2ccc3[nH]c(=O)[nH]c3c2)c2ccccc2)cc1", "activation factor": 0.9}, {"smiles": "CC(C)NC(=S)N1CCN(C(c2ccccc2)c2ccccc2)CC1", "activation factor": 0.9}, {"smiles": "O=C(Nc1cccn(Cc2ccccc2Cl)c1=O)NC1CCCCC1", "activation factor": 1}, {"smiles": "CCOC(=O)Cn1c2c(c(-c3ccccc3OC)cc1=O)CCCC2", "activation factor": "2.1 (active)"}, {"smiles": "Cc1cc(C)c(NC(=S)N2CCCC2C(=O)O)c(C)c1", "note": "(configuration not stated)", "activation factor": 0.7}, {"smiles": "CCn1c(SCC(=O)Nc2ccccc2F)nc2c(c1=O)SC(C)C2", "note": "(configuration not stated)", "activation factor": "2 (active)"}, {"smiles": "O=[N+]([O-])c1cc(S(=O)(=O)Nc2cccc(Cl)c2)ccc1N=Nc1c(O)[nH]c2ccccc12", "activation factor": 0.8}, {"smiles": "CN(C)S(=O)(=O)c1cc(NC(=O)CN2C(=O)NC3(CCCc4ccccc43)C2=O)ccc1Cl", "note": "(configuration not stated)", "activation factor": 1}, {"smiles": "Cc1cc(C)nc(-n2ncc3c2CC(c2ccc(C(C)C)cc2)CC3=O)n1", "note": "(configuration not stated)", "activation factor": 0.8}, {"smiles": "O=C1C2C3C=CC(C3)C2C(=O)N1c1ccc(-c2nc3ccccc3c(=O)o2)cc1", "note": "(configuration not stated)", "activation factor": 1.1}, {"smiles": "C=C(C)c1cccc(C(C)(C)NC(=O)NCCN(CC)CC)c1", "activation factor": 1.2}, {"smiles": "COCCn1c(=NC(=O)c2ccccc2[N+](=O)[O-])sc2cc(S(C)(=O)=O)ccc21", "activation factor": 1.2}, {"smiles": "O=C(NCc1cccs1)c1ccc(Br)o1", "activation factor": 1}, {"smiles": "CCc1ccc(C2C(C#N)=C(N)N(N3CCOCC3)C3=C2C(=O)CC(C)(C)C3)s1", "note": "(configuration not stated)", "activation factor": 1}, {"smiles": "Cc1ccccc1NC(=O)c1ccc(COc2ccc3c(C)cc(=O)oc3c2)cc1", "activation factor": 1}, {"smiles": "COc1ccc(C(CC(=O)c2ccccc2)S(=O)(=O)c2ccccc2)cc1", "note": "(configuration not stated)", "activation factor": 1}, {"smiles": "CC1CN(C(=O)c2ccccc2NS(=O)(=O)c2cccc([N+](=O)[O-])c2)CC(C)O1", "note": "(configuration not stated)", "activation factor": 0.9}]}]}
